Assay results from PubChem BioAssay AID1159580 (chemical genetic matrix, 2015).
Values joined by “and” are separate entries in the source; they are usually repeats but may differ in a detail not shown here. Identical values can stand only once. About 2,000 (36%) of roughly 5,500 compounds were called active. Inconclusive results (about 18%) are left out. Rule as the data show it: active = normalized growth mostly below about 0.91 (no sharp cut-off); inconclusive = no clear call, values can overlap the other calls; inactive = mostly above about 0.92. This is one part of the list.

Experiment: chemical genetic growth profiling, strain panel (AID 1159580);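 also: tested at 20 µM; growth read once vehicle control cultures reached saturation at 30 °C; 1 = growth at the plate median or of vehicle wells; lower values mean less growth of the strain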
Settings: S. cerevisiae deletion strains, growth OD

Measured: normalized growth

O=C1C[C@@H](c2ccc(O)cc2)Oc2cc(O)cc(O)c21
inactive: locus YAL013W, strain DEP1, stronger effect = lower value 1.02 | locus YAL021C, strain ccr4, stronger effect = lower value 0.987 | locus YAL026C, strain drs2, stronger effect = lower value 0.969 | locus YAL030W, strain snc1, stronger effect = lower value 0.953 | locus YBL061C, strain skt5, stronger effect = lower value 0.974 | locus YBR009C, strain hhf1, stronger effect = lower value 0.959 | locus YBR021W, strain FUR4, stronger effect = lower value 0.995 | locus YBR023C, strain chs3, stronger effect = lower value 0.955 | locus YBR171W, strain sec66, stronger effect = lower value 0.989 | locus YBR229C, strain ROT2, stronger effect = lower value 1.02 | locus YBR231C, strain swc5, stronger effect = lower value 0.972 | locus YBR279W, strain paf1, stronger effect = lower value 0.97 | locus YCL011C, strain gbp2, stronger effect = lower value 0.952 | locus YCL016C, strain dcc1, stronger effect = lower value 0.969 | locus YCL029C, strain bik1, stronger effect = lower value 1.03 | locus YCL061C, strain MRC1, stronger effect = lower value 0.979 | locus YCL069W, strain vba3, stronger effect = lower value 0.966 | locus YCR088W, strain abp1, stronger effect = lower value 0.955 | locus YDL005C, strain med2, stronger effect = lower value 0.978 | locus YDL035C, strain GPR1, stronger effect = lower value 1.01 | locus YDL040C, strain nat1, stronger effect = lower value 0.976 | locus YDL074C, strain BRE1, stronger effect = lower value 1.01 | locus YDL101C, strain DUN1, stronger effect = lower value 1.01 | locus YDL134C, strain PPH21, stronger effect = lower value 1.01 | locus YDL185W, strain tfp1, stronger effect = lower value 1.01 | locus YDL192W, strain arf1, stronger effect = lower value 1.01 | locus YDR001C, strain nth1, stronger effect = lower value 0.964 | locus YDR069C, strain doa4, stronger effect = lower value 0.944 | locus YDR101C, strain arx1, stronger effect = lower value 1.01 | locus YDR137W, strain rgp1, stronger effect = lower value 0.955 | locus YDR150W, strain NUM1, stronger effect = lower value 1.01 | locus YDR159W, strain sac3, stronger effect = lower value 0.942 | locus YDR162C, strain NBP2, stronger effect = lower value 1.01 | locus YDR195W, strain ref2 0.931 | locus YDR297W, strain sur2, stronger effect = lower value 0.97 | locus YDR318W, strain mcm21, stronger effect = lower value 1.01 | locus YDR334W, strain swr1, stronger effect = lower value 0.962 | locus YDR335W, strain msn5, stronger effect = lower value 0.979 | locus YDR388W, stronger effect = lower value 1.01 | locus YDR392W, strain spt3, stronger effect = lower value 0.862 | locus YDR502C, strain sam2, stronger effect = lower value 1.01 | locus YEL003W, strain gim4, stronger effect = lower value 0.977 | locus YEL037C, strain rad23, stronger effect = lower value 0.968 | locus YEL061C, strain CIN8 (second series), stronger effect = lower value 0.949 | locus YEL061C, strain CIN8, stronger effect = lower value 1.01 | locus YER015W, strain faa2, stronger effect = lower value 0.982 | locus YER016W, strain bim1, stronger effect = lower value 0.971 | locus YER110C, stronger effect = lower value 1.02 | locus YER111C, strain swi4, stronger effect = lower value 0.958 | locus YER155C, strain BEM2 (second series), stronger effect = lower value 0.875 | locus YER155C, strain BEM2, stronger effect = lower value 1.01 | locus YER167W, strain BCK2, stronger effect = lower value 1.01 | locus YFR010W, strain ubp6, stronger effect = lower value 0.924 | locus YGL078C, strain dbp3, stronger effect = lower value 1.02 | locus YGL086W, strain mad1, stronger effect = lower value 1.01 | locus YGL167C, strain pmr1, stronger effect = lower value 0.949 | locus YGL173C, strain kem1, stronger effect = lower value 0.969 | locus YGL227W, strain vid30, stronger effect = lower value 0.948 | locus YGL240W, strain doc1, stronger effect = lower value 0.944 | locus YGL248W, strain PDE1, stronger effect = lower value 1.01 | locus YGL253W, strain hxk2, stronger effect = lower value 0.983 | locus YGR078C, strain PAC10, stronger effect = lower value 1.01 | locus YGR135W, strain pre9, stronger effect = lower value 1 | locus YGR229C, strain SMI1, stronger effect = lower value 1.01 | locus YGR252W, strain gcn5, stronger effect = lower value 0.988 | locus YHR013C, strain ard1, stronger effect = lower value 0.933 | locus YHR027C, strain rpn1, stronger effect = lower value 0.971 | locus YHR030C, strain SLT2, stronger effect = lower value 1.01 and 0.975 | locus YHR079C, strain IRE1 (second series), stronger effect = lower value 1.01 | locus YHR079C, strain IRE1, stronger effect = lower value 0.977 | locus YHR094C, strain hxt1, stronger effect = lower value 1 | locus YHR129C, strain ARP1, stronger effect = lower value 1.01 | locus YHR142W, strain chs7, stronger effect = lower value 0.942 | locus YHR200W, strain rpn10, stronger effect = lower value 1.01 | locus YIL066C, strain RNR3, stronger effect = lower value 1.02 | locus YIL073C, strain SPO22, stronger effect = lower value 1.05 | locus YIL125W, strain kgd1, stronger effect = lower value 1.01 | locus YIR030C, strain dcg1, stronger effect = lower value 1.02 | locus YJL092W, strain hpr5, stronger effect = lower value 0.977 | locus YJL095W, strain BCK1 (second series), stronger effect = lower value 0.976 | locus YJL095W, strain BCK1, stronger effect = lower value 0.997 and 0.98 | locus YJL115W, strain asf1, stronger effect = lower value 0.964 | locus YJL129C, strain trk1, stronger effect = lower value 0.947 | locus YJL134W, strain LCB3, stronger effect = lower value 1.01 | locus YJL154C, strain vps35, stronger effect = lower value 0.967 | locus YJL164C, strain tpk1, stronger effect = lower value 0.97 | locus YJL166W, strain qcr8, stronger effect = lower value 0.968 | locus YJL168C, strain set2, stronger effect = lower value 1.02 | locus YJL187C, strain SWE1 (second series), stronger effect = lower value 1.02 | locus YJL187C, strain SWE1, stronger effect = lower value 0.965 | locus YJR043C, strain POL32, stronger effect = lower value 1.01 | locus YJR066W, strain TOR1, stronger effect = lower value 0.935
